# Screening results: PubChem, several laboratories
# Most compounds without a hit are left out; they make up all but 1.9% or so of the library.
# PrPC surface inh: inhibitors of human cell surface prion protein PrPC. P04156. TR-FRET read-out. inhibition, % at 13.8 µM. 370,000 tested, 0.43% active. AID 720596; in the data active = inhibition above about 24%
# BJeLR viability: kills HRASV12-expressing BJeLR cells | BJeLR (HRASV12) viability, CellTiter-Glo ATP luminescence, 48 h | inhibition, % (no concentration beside the values) | 300,000 tested, 0.17% active | AID 1554; in the data active = inhibition above about 50%; inconclusive = no clear call, values can overlap the other calls
# PfHsp40 rescue: compounds rescuing yeast from Plasmodium falciparum HSP40 toxicity. 340,000 tested, 0.68% active. S. cerevisiae expressing PfHsp40, growth rescue, ATP luminescence. AID 504582. growth rescue, % at 12.5 µM; in the data active = growth rescue above about 28%, passing the limit was not always enough; inconclusive = no clear call, values can overlap the other calls;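 also: yeast W303a lacking pdr1 and pdr3 grown in galactose medium; growth measured after three days at 30 °C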
# RecA intein inh: Mtb RecA intein splicing inhibition; P9WHJ3; cell-free RecA intein splicing, fluorescence; inhibition, % (concentration not given with the values); 290,000 tested, 0.75% active; in the data active = inhibition above about 30%; inconclusive = no clear call, values can overlap the other calls
# PriA SSB inh: K. pneumoniae PriA-SSBct interaction inhibition; AlphaScreen SSBct-PriA binding, biotinylated peptide; inhibition, % at 33 µM; 430,000 tested, 0.6% active; in the data active = inhibition mostly above about 37%, no sharp cut-off; inactive = mostly below about 20%
# PrP 5UTR inh: suppresses PrP 5' UTR mRNA reporter expression. cell-based PrP 5' UTR mRNA reporter, plate reader. inhibition, % (concentration not given with the values). 340,000 tested, 0.35% active. AID 488862; in the data active = inhibition above about 52%
# GFP chromo cs: counter-screen GFP chromophore formation inhibition | AID 434968 | 2,100 tested, 83% active | shares compounds with RecA intein inh | cell-free GFP chromophore formation, fluorescence | EC50, µM; call rule not given here
# Numbers stand for hits; . = inactive; ? = inconclusive; / = not tested or not shown.
SMILES,PrPC surface inh,BJeLR viability,PfHsp40 rescue,RecA intein inh,PriA SSB inh,PrP 5UTR inh,GFP chromo cs
CC(=O)N(C(C)=O)c1ccc2nc(C)[nH]c(=O)c2c1,.,.,.,.,.,.,/
CC(=O)c1cccc(Nc2c3c(nc4ccccc24)CCC3)c1,.,.,.,.,.,.,/
O=C(NCc1cccnc1-c1cccs1)c1ccoc1,/,/,/,/,.,/,/
CCC(=O)Oc1ccc2c(C)c(Cl)c(=O)oc2c1,.,.,.,.,.,.,/
CC(=NNC(=O)Cc1c(C)[nH][nH]c1=O)c1ccc(Cl)c(Cl)c1,/,/,/,/,.,/,/
COc1ccc(OC)c(-c2csc(NC(=O)COc3ccc(Cl)cc3Cl)n2)c1,/,/,/,/,.,/,/
CCC(=O)NCCOc1ccc2nnc(-c3ccccc3Cl)n2n1,/,/,/,/,.,/,/
Cc1ccc(N2CC(O)=C(c3ccccc3)C2=N)cc1,.,.,.,.,.,.,/
O=C(c1cnn(-c2ccccc2)n1)N1CC(N2C(=O)C3CC=CCC3C2=O)C1 (stereo unspecified),/,/,/,/,.,/,/
CCN(CC)C(=O)c1ccc2c(c1[N+](=O)[O-])C(=O)c1ccccc1C2=O,/,.,/,41.8,/,/,.
O=C(c1ccoc1)N1CCc2ncncc2C1,/,/,/,/,.,/,/
COc1ccccc1-c1ccc(N2CCN(S(=O)(=O)c3cccc(F)c3)CC2)nn1,/,/,/,/,.,/,/
COc1ccc(C(CNC(=O)c2ccccc2Cl)N2CCN(C)CC2)cc1 (stereo unspecified),/,/,/,/,.,/,/
CNCc1ccccc1Sc1ccc(O)c(O)c1,.,.,.,88,.,.,3.3
CC1=NN(c2ccccc2)C(=O)/C1=C/c1c(O)n(-c2ccc(F)c(Cl)c2)[nH]c1=O,/,.,/,50,/,/,32
Cc1cc(C)c(NC(=O)C(=O)NCC2(c3ccc(F)cc3)CC2)c(C)c1,/,/,/,/,.,/,/
O=c1c2ccccc2oc2nc(-c3ccccc3F)n(CCc3ccccc3)c(=O)c12,/,/,/,/,.,/,/
CCOc1ccc(-n2nnc(C(=O)Nc3ccc(S(N)(=O)=O)cc3)c2C)cc1,/,/,/,/,.,/,/
O=C1c2cc(F)ccc2-n2c1nc1ccccc1c2=O,.,.,.,94,.,.,.
CC(C)(C)c1csc(NC(=O)c2ccncc2)n1,.,.,.,.,.,.,/
O=C(COC(=O)C1CC(=O)N(Cc2ccco2)C1)c1ccc(OC(=O)c2ccco2)cc1 (stereo unspecified),.,.,.,35,.,.,.
COc1cccc(C(=O)N(CCn2cccn2)c2nc3c(Cl)cccc3s2)c1OC,/,/,/,/,.,/,/
Cc1cc(-c2onc(C)c2C(=O)N/N=C/c2ccccc2)no1,.,.,.,.,.,.,/
NC[C@@H](c1ccc(Cl)cc1)N1CCCCCC1,/,/,/,/,.,/,/
Oc1ccccc1O,.,/,.,/,.,.,/
SMILES,PrPC surface inh,BJeLR viability,PfHsp40 rescue,RecA intein inh,PriA SSB inh,PrP 5UTR inh,GFP chromo cs
COc1cccc(C(=O)Nc2cc(-n3c(C)nc4ccccc4c3=O)ccc2F)c1OC,/,/,/,/,.,/,/
CN1C(=O)c2cccc(NC(=O)c3cccc(C(F)(F)F)c3)c2C1=O,/,/,/,/,.,/,/
COc1ccc(C(=O)Nc2ccncc2)cc1[N+](=O)[O-],.,.,.,39.2,.,.,.
CC(C)N(c1ccccc1)c1ccc(NC(=O)CCl)cc1,.,.,.,51,.,.,8.7
CCOC(=O)Cc1[nH]nc2c1C(c1ccoc1)C(C#N)=C(N)O2 (stereo unspecified),.,.,.,65,.,.,26
CCOC(=O)c1ccc(NC2=CC(=O)C(=O)c3ccccc32)cc1,.,.,.,42,.,.,2.7
CCOc1cc(/C=C(\C#N)C(=O)Nc2cccc(C(=O)O)c2)cc(Br)c1OC(=O)c1ccc(OC)cc1,.,.,.,38,.,.,21
COc1cc(C2C(C#N)=C(N)Oc3n[nH]c(C)c32)cc2c1OCO2 (stereo unspecified),.,.,.,92,.,.,4.9
O=C(Nc1nc(CC(=O)N2CCc3ccccc3C2)cs1)C1CC1,/,/,/,/,.,/,/
Cc1nn(-c2ccccc2)c2c1C(c1cccs1)C(C#N)=C(N)O2 (stereo unspecified),/,.,.,91.9,.,.,9.81
CCCCCCCN(C(=O)CCl)c1ccccc1C,.,.,.,56,.,.,18
O=[N+]([O-])c1cc(C=Nc2cccc3c(O)cccc23)ccc1Cl,/,.,/,64,/,/,33
O=C(CSc1nccn2nc(-c3ccc(F)cc3)cc12)Nc1cc(F)ccc1F,/,/,/,/,.,/,/
CC(CCc1ccccc1)NC(=O)COC(=O)c1cc(NS(=O)(=O)c2ccc(Cl)c([N+](=O)[O-])c2)ccc1O (stereo unspecified),.,.,.,37.5,.,.,.
CCCCCOP(=O)(OCCCCC)C1(NS(=O)(=O)c2ccccc2)C=CC(=O)c2ccccc21 (stereo unspecified),.,.,.,80.5,.,.,6.7
O=C(CCl)N(Cc1cc(=O)[nH]c2ccccc12)c1ccccc1,.,.,.,69,.,.,11
COC(=O)c1cccc(N2C(=O)C(Cl)=C(N3CCOCC3)C2=O)c1,.,.,.,68,.,.,5.2
CCCc1[nH]nc2c1C(c1ccsc1)C(C#N)=C(N)O2 (stereo unspecified),.,.,.,66,.,.,29
CCOC(=O)N(NC(=O)C(O)(c1ccccc1)c1ccccc1)c1ccccc1,.,.,.,.,.,.,/
C=C(C)COc1ccc(-c2[nH]ncc2-c2ccccc2OC)c(O)c1,.,.,.,.,.,.,/
O=c1c(Cl)c(Nc2cccc(Cl)c2)cnn1-c1nc2ccccc2s1,.,.,.,.,.,.,/
CN1C2CCC1C(C(=O)O)C(OC(=O)c1ccccc1)C2 (stereo unspecified),.,/,.,/,.,.,/
COC(=O)Cc1[nH]nc2c1C1(CCSCC1)C(C#N)=C(N)O2,.,.,.,66,.,.,17
CCCN1CCCc2cc(CCNC(=O)CC)ccc21,/,/,/,/,.,/,/
CC(=O)c1ccc(NC(=O)CSc2ccc(-c3sc(-c4cccnc4)nc3C)nn2)cc1,/,/,/,/,.,/,/
CCOc1ccc(N=Nc2c(N)[nH][nH]c2=O)cc1,.,.,.,54,.,.,18
O=C1c2ccccc2OC2(C=Cc3ccccc3O2)N1Cc1ccccc1 (stereo unspecified),.,.,.,32,.,.,.
